Test results reported in PubChem BioAssay.
Calls of active or inactive are those of the source. Unless noted, no rule for the calls is given here.

Columns and labels:
[1] = stimulators of nuclear beta-catenin in C2C12, primary screen, imaging, WNT3A-conditioned medium, mouse C2C12, NPC library (AID 1117326; in the data active = nuclear beta-catenin stimulation mostly above about 4.2%, no sharp cut-off; inactive = mostly below about 10%); conditions: stronger effect = higher value
[2] = stimulators of insulin release from INS-1E, primary screen, cell-based, 5 mM glucose, NPC library (AID 1117329;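 active = compound raises insulin release from rat beta cells at 5 mM glucose, no numeric limit stated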); conditions: rat INS-1E insulin secretion, at 10 µM, stronger effect = higher value
[3] = growth inhibition of GSK3B-pretreated HCT116 cells – cell-based, CellTiter-Glo, 0.2 to 20 µM (AID 1117336;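 active = compounds lowering colon cancer cell viability after pretreatment blocking the GSK3B kinase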); conditions: HCT116 viability after GSK3B inhibitor, at 20 µM, stronger effect = higher value
[4] = inhibition of endothelial tube formation, primary screen, imaging, VEGF stimulated, CD31 staining, tube area, NPC library (AID 1117340;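 active = compound that reduces growth-factor-driven endothelial tube area in a mixed cell culture, no cutoff stated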); conditions: VEGF-stimulated ADSC/ECFC co-culture, at 10 µM, stronger effect = higher value
[5] = glucagon-like peptide 1 release enhancers, primary assay, NCI-H716 cell line, NPC library (AID 1117341;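 active = compound raises GLP1 secretion from the human gut endocrine cells, with no numeric limit stated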); conditions: NCI-H716 cells, at 10 µM, stronger effect = higher value
[6] = HCT116 colon cancer cell growth inhibition, primary screen, CellTiter-Glo luminescence, NPC library (AID 1117342;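 active = compounds that lower survival of HCT116 colon cancer cells in the luminescence readout, no numeric limit stated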); conditions: at 20 µM (top of the series)
[7] = CellTiter-Glo luminescent readout of SW480 viability loss, NPC library primary (AID 1117343;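 active = compounds that lower viability of the colon cancer cells in the luminescence readout, with no numeric limit stated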); conditions: CellTiter-Glo luminescence; at 20 µM (top of the series)
[8] = decreased DLD-1 cellular survival, CellTiter-Glo luminescent readout, NPC compound collection, primary HTS (AID 1117346;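 active = compounds that lower survival of DLD-1 colon cancer cells in the luminescence readout, no cutoff given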); conditions: DLD-1 viability, CellTiter-Glo luminescence; at 20 µM (top of the series)
[9] = kinase inhibitors against Plasmodium liver-stage infection, cell-based, known kinase inhibitor set, luminescence, hepatoma host viability (AID 624392); conditions: Plasmodium liver stage in hepatoma cells, luciferase luminescence, concentration not given here; liver cell % of control: measured here: host liver cell viability; parasite % of control: stronger effect = lower value;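 also: infected cells incubated roughly two days before readout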
[10] = modulators of glucocorticoid suppression of NF-kB, cell-based, luciferase, IL-1B stimulus, dexamethasone (AID 624486); conditions: NF-kB luciferase reporter, IL-1B + dexamethasone, luminescence; percent of negative control (+Dex): actives lie on both sides, concentration not given here; z-score: measured here: IL-1B alone, no Dex;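 as to percent of negative control (+Dex): 100% = mean signal of vehicle control wells on the plate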
[11] = kinase inhibitors altering Pseudomonas killing of worms, whole organism (AID 651566);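 also: tested at 14 µM; sign flipped so higher z means a lower ratio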; conditions: C. elegans killed by P. aeruginosa, survival ratio
[12] = activators of macrophage pro-inflammatory response, cell-based, murine, luminescence (AID 652131); conditions: murine macrophage pro-inflammatory reporter, stronger effect = higher value
[13] = IRF3 reporter activation in THP-1 macrophages, cell-based, PMA-stimulated THP-1, luminescence (AID 1053176); conditions: PMA-differentiated THP-1, IRF3 reporter luminescence; stronger effect = higher value
[14] = survival rescue of mitochondrial mutant cells in low glucose, primary screen, MELAS cybrids, Rieske KO mouse fibroblasts, CellTiter-Glo (AID 1508586;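 active = mean z-score across replicates of 1.96 or higher in either the MELAS or the Rieske mutant cell line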;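 also: z relative to plate mean and SD of compound and empty wells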)
[15] = MELAS cybrid survival, CellTiter-Glo 48 h, stronger effect = higher value
[16] = Rieske KO mouse fibroblast survival, CellTiter-Glo 72 h

SMILES	nuclear beta-catenin stimulation ([1]; at 10 µM)	nuclear beta-catenin stimulation ([1]; stimulation, at 2 µM) [%]	insulin secretion stimulation [2]	viability decrease [3]	tube area decrease [4]	GLP1 secretion stimulation [5]	inhibition of viability [6]	viability decrease (inhibition) [7]	viability decrease (inhibition) [8]	liver cell % of control [9] [%]	parasite % of control [9]	percent of negative control (+Dex) [10]	z-score [10]	z-score [11]	z-score [12]	fraction signal [13]	z-score [14, 15]	z-score [14, 16]
CCC(CN)=C(c1ccccc1)c1ccccc1	-0.1% (inactive)	0.1	29.4% (active)	17.9% (inactive)	7% (inactive)	2.2% (inactive)	78.6% (active)	92% (active)	55.1% (active)									
COc1ccccc1C1=C(Nc2ccccc2)C(=O)NC1=O										112	110% (inactive)	102% (inactive)	0.775	-0.36 (inactive)	-0.103 (inactive)	-0.012 (inactive)	-1.08 (inactive)	-0.271
COc1cc(C(=O)OC(COCCC(C)C)CN2CCOCC2)cc(OC)c1OC (stereo not drawn)	0.4% (inactive)	2.6	1.9% (inactive)	-9.2% (inactive)	0.7% (inactive)	13.1% (inactive)	18.4% (inactive)	39.2% (inactive)	2.2% (inactive)									
CCC(=O)O	-0.6% (inactive)	1.3	3.2% (inactive)	-1.2% (inactive)	-25.7% (inactive)	-3% (inactive)	3.7% (inactive)	-0.5% (inactive)	3.7% (inactive)									
O=C(OCC(O)CO)c1ccccc1Nc1ccnc2c(C(F)(F)F)cccc12 (stereo not drawn)	1% (inactive)	0.5	-0.3% (inactive)	-37% (inactive)	-5.3% (inactive)	4.1% (inactive)	12% (inactive)	30.4% (inactive)	-17.2% (inactive)									
CC(=O)c1ccc(OCC(=O)N2CCCCC2)cc1	1.1% (inactive)	-0.3	0.25% (inactive)	7.4% (inactive)	7% (active)	0.7% (inactive)	-3.4% (inactive)	-3.6% (inactive)	-2.8% (inactive)									
Cc1ccc(NC(=O)c2ccnc(N3CCOCC3)c2)cc1-c1ccc(C(=O)NCC2CC2)cc1										100	95.1% (inactive)	102% (inactive)	1.12	0.01 (inactive)	-0.216 (inactive)	-0.0075 (inactive)	-0.365 (inactive)	-0.395
CC(=O)c1ccc(O)c(C(N)=O)c1	0.2% (inactive)	-1.6	0.6% (inactive)	20.8% (inactive)	-0.3% (inactive)	1.6% (inactive)	0.1% (inactive)	-10.5% (inactive)	6.9% (inactive)									
CCCCN(CCCC)C(C(N)=O)c1ccc(OC)cc1 (stereo not drawn)	0% (inactive)	-1.4	36.4% (active)	-5.1% (inactive)	6.6% (inactive)	2.1% (inactive)	30.2% (inactive)	10.2% (inactive)	2.6% (inactive)									
Cc1cccc(Oc2nccc(-c3c(-c4ccc(F)cc4)ncn3C3CCNCC3)n2)c1C										58.8	99.5% (inactive)	104% (inactive)	0.6	-0.775 (inactive)	8.3 (active)	-0.0055 (inactive)	-0.134 (inactive)	-0.269
CCS(=O)(=O)c1ccc(OC)c(Nc2ncc(-c3cccc(F)c3)o2)c1										140	19.6% (inactive)	84.5% (inactive)	-0.335	-0.615 (inactive)	-0.303 (inactive)	-0.0005 (inactive)	1.69 (inactive)	-0.478
Nc1ccc(S(=O)(=O)Nc2ccccc2)cc1	1% (inactive)	0.9	-2.7% (inactive)	-9.8% (inactive)	10.5% (inactive)	3.7% (inactive)	-1.7% (inactive)	5.2% (inactive)	0.95% (inactive)									
COC(=O)c1cc(Cl)c(NC(C)=O)cc1OC	1.9% (inactive)	0.7	0.95% (inactive)	-12.1% (inactive)	-7.7% (inactive)	1.2% (inactive)	-1.4% (inactive)	-23.1% (inactive)	-11.9% (inactive)									
COc1cc2ncn(-c3cc(O[C@@H](C)c4ccccc4Cl)c(C(N)=O)s3)c2cc1OC										100	110% (inactive)	124% (inactive)	2.36	-0.555 (inactive)	-0.639 (inactive)	-0.002 (inactive)	-0.552 (inactive)	0.815
c1ccc(-c2nc[nH]c2-c2ccccc2)cc1	0.2% (inactive)	2.7	-1.3% (inactive)	-7.1% (inactive)	12.1% (inactive)	3.1% (inactive)	-17.5% (inactive)	55% (active)	-0.05% (inactive)									
Cc1onc(-c2ccccc2)c1C(=O)Cl	0% (inactive)	-1.4	2.75% (inactive)	0.5% (inactive)	-12.1% (inactive)	1.7% (inactive)	1.8% (inactive)	-5.7% (inactive)	-12.5% (inactive)									
O=S1CCN(Cc2ccc(-c3ccc4ncnc(Nc5ccc(OCc6cccc(F)c6)c(Cl)c5)c4c3)o2)CC1										103	99.6% (inactive)	74.5% (inactive)	-1.72	-0.375 (inactive)	13.5 (active)	-0.007 (inactive)	0.445 (inactive)	-0.225
N#Cc1c(NC(=O)c2cccc3ccccc23)sc2c1CCCN2C(=O)C1CC1										190	15.9% (inactive)	106% (inactive)	-0.12	-0.17 (inactive)	-0.734 (inactive)	0.002 (inactive)	-0.726 (inactive)	-0.0978
C[C@@H](Oc1cc(-n2cnc3ccc(OC4CCN(C)CC4)cc32)sc1C(N)=O)c1ccccc1Cl										70.4	183% (inactive)	73% (inactive)	-2.66	-0.3 (inactive)	-1.72 (inactive)	-0.008 (inactive)	-0.022 (inactive)	-0.0227
NC(=O)CCc1ccccc1Oc1nccc(-c2c(-c3ccc(F)cc3)ncn2C2CCNCC2)n1										91.6	151% (inactive)	95.5% (inactive)	0.275	0.875 (inactive)	0.861 (inactive)	-0.0055 (inactive)	-0.2 (inactive)	-0.462
CCCCCCCCCCCCCC[N+](C)(C)C	61.2% (active)	7.5	-0.2% (inactive)	101% (active)	110% (active)	29.7% (active)	101% (active)	122% (active)	103% (active)									
N#Cc1c(NC(=O)c2ccc(F)c3ccccc23)sc2c1CCCC2										93.8	163% (inactive)	118% (inactive)	0.625	1.47 (inactive)	-1.25 (inactive)	0.0065 (inactive)	-0.605 (inactive)	0.108
